Assay outcomes (PubChem BioAssay)
VLA-4 inh: inhibition in human VLA-4 binding assay, primary screen, VLA-4 allosteric modulator project, MLPCN library, flow cytometry, VLA-4 expressing cells | ligand binding flow cytometry | inhibition, % (about 7 µM as worked out from the volumes in the protocol) | 330,000 compounds, 0.2% hits
GRK2 inh: compounds blocking aptamer binding on GRK2 – biochemical, human GRK2, bead flow cytometry, HTS, primary screen. Beta-adrenergic receptor kinase 1 (Homo sapiens), P25098. FAM-aptamer displacement from GRK2. inhibition of aptamer binding, % at 10 µM. 330,000 compounds, 0.59% hits. AID 488847, 2010;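 active = inhibition of aptamer binding above 40%, roughly 3 SD of noise, on plates passing a quality check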;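 also: median bead fluorescence of bound FAM aptamer so fluorescent compounds give negative values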
PKD1 inh: inhibitors of human PKD1 kinase, biochemical, fluorescence polarization; inhibition, % (no concentration beside the values); PKD1 kinase fluorescence polarization assay; 200,000 compounds, 0.056% hits; Serine/threonine-protein kinase D1 (Homo sapiens), Q15139
Pemphigus Ab inh: inhibitors of pemphigus antibody binding to DSG3, primary screen, biochemical, bead-based, flow cytometry, scFv-GFP; 310,000 compounds, 0.48% hits; binding (percent of control), % at 10 µM; DSG3-coupled beads, scFv-anti-DSG3-GFP binding; hits give low values;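 active = binding more than 3 SD below its plate's average and above zero; inconclusive = below that plate limit but binding exactly zero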;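 also: hits lower antibody fragment binding to DSG3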
HDAC3 inh: HDAC3 deacetylase inhibitors, primary screen, biochemical, fluorescence, cell-free homogeneous; Histone deacetylase 3 (Homo sapiens), O15379; recombinant HDAC3, fluorogenic peptide/trypsin coupled; inhibition, % at 8.3 µM; 320,000 compounds, 0.15% hits; in the data active = inhibition above about 26%, passing the limit was not always enough; inconclusive = no clear call, values can overlap the other calls
LANA-H2A inh: blockers of LANA interaction with H2A/H2B – biochemical, FP readout, HTS, primary screen. Protein LANA1 (Human herpesvirus 8 type P (isolate GK18)), Q9QR71. cell-free LANA-H2A/H2B peptide, fluorescence polarization. inhibition, % (no concentration beside the values). 320,000 compounds, 0.6% hits. AID 2629, 2010; in the data active = inhibition mostly above about 10%, no sharp cut-off; inactive = mostly below about 6.7%
GRK2 CP1: GRK2 aptamer-displacing inhibitors, retest, confirmation, biochemical, cherry pick 1, bead flow cytometry; 2,000 compounds, 4% hits; AID 504451, 2011; shares compounds with GRK2 inh; bead-bound GRK2, FAM-aptamer displacement; aptamer displacement, % at 10 µM;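 active = aptamer displacement above 40%, near three times the noise of non-fluorescent compounds, on plates passing quality checks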;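 also: negative values mostly reflect intrinsic compound fluorescence rather than true enhancement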
Aptamer quench SP: quenches fluorescent RNA aptamer, GRK2 hit artifact; shares compounds with GRK2 inh; Carboxyfluorescein RNA aptamer on beads, flow cytometry quenching; hits give low values; fluorescence response (% of DMSO), % at 10 µM; 2,000 tested, under 10 active; AID 504580;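 active = compounds that quench the bead-bound fluorescent RNA probe, cutting fluorescence to under half of the solvent control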;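 also: counterscreen run without GRK2 so only probe quenching by compound is measured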
GRK2 CP2: GRK2 aptamer-displacing inhibitors, hit retest, confirmation, biochemical, cherry pick 2, bead flow cytometry | shares compounds with GRK2 inh | bead-bound GRK2, FAM-aptamer displacement | inhibition of aptamer binding, % at 10 µM | 360 tested, under 10 active | AID 504782, 2011;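 active = inhibition of aptamer binding above 40%, about triple the noise seen with nonglowing compounds, on plates passing quality control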;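 also: negative values mostly come from compounds that fluoresce themselves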
FAM quench SP: quenches fluorescent RNA aptamer, GRK2 hit artifact; shares compounds with GRK2 inh; carboxyfluorescein RNA aptamer beads, flow cytometry quenching; hits give low values; fluorescence response vs DMSO, % at 10 µM; 360 tested, under 10 active; AID 588494;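 active = response vs DMSO under 50%, meaning signal dropped by over half, treated as fluorescence quencher; inconclusive = no clear call, values can overlap the other calls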;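 also: labelled aptamer on streptavidin beads without GRK2 as a quench counter-screen; 100% = bead fluorescence of DMSO wells and lower means quenching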
Starred values were filed as active, the others as inactive; ? = inconclusive; . = no result shown. Only some compounds are listed: those with a hit (about 1.8% of all), similar ones and a draw of the others. Rule as the data show it, unless noted: active = inhibition above about 50%; inactive = the rest.

SMILES	VLA-4 inh	GRK2 inh	PKD1 inh	Pemphigus Ab inh	HDAC3 inh	LANA-H2A inh	GRK2 CP1	Aptamer quench SP	others
CCc1nnc(NC(=O)c2cc(-c3ccco3)nc3ccccc23)s1	-20	0	0	.	5	3	-1	97
COc1cc(-c2ccc3c(=O)c4ccccc4sc3c2)cc(OC)c1OC	-11	100*	.	99	-6	3	.	.	GRK2 CP2=-11;FAM quench SP=99
N#Cc1cnc2nc(SCc3ccccc3)nn2c1	8	0	.	?	-1	-1	.	.
CC(C)CC1NC(=O)N(CC(=O)Nc2cccc(Br)c2)C1=O (stereo unspecified)	13	0	.	100	1	2	.	.
O=[N+]([O-])c1cc(Br)c(O)c(C=Nc2ccc(N3CCOCC3)cc2)c1	-6	51*	-2	101	3	-3	0	103
CCOC(=O)c1[nH]c(CO)c(C(=O)OCC)c1C	3	0	.	93	1	0	.	.
O=S(=O)(O)c1cc(OS(=O)(=O)c2ccccc2)cc2ccccc12	7	1	.	101	1	-3	.	.
CC(=O)CCN1C(=O)NC2(CCCc3ccccc32)C1=O (stereo unspecified)	-4	58*	.	103	-1	1	.	.	GRK2 CP2=-33;FAM quench SP=99
O=C(Oc1cccc2c(O)cccc12)c1ccccc1	-8	42*	6	105	16	0	4	102
CCc1nnc(NC(=O)c2ccc(OC)c(S(=O)(=O)N3CCCC3)c2)s1	0	0	.	88	-5	2	.	.
COc1cc(OC)cc(C(=O)NCc2ccc3c(c2)OCO3)c1	17	0	.	104	1	6	.	.
CCN(CC)CCCN=C1N[C@@H](c2cccc(F)c2)C(C(=O)OC)=C(C)N1Cc1ccccc1	24	51*	.	108	10	0	.	.	GRK2 CP2=1;FAM quench SP=100
O=C(Nc1ccc(Cl)cn1)c1ccc(-c2cc(Cl)ccc2Cl)o1	-4	42*	-7	99	3	0	.	.	GRK2 CP2=-26;FAM quench SP=100
CN(Cc1ccccc1)c1nc(CN2CCOCC2)nc2scc(-c3ccccc3)c12	-6	5	5	101	-3	-7	-4	95
CC(C)n1ncc2c(C(=O)NCc3cccnc3)cc(C3CC3)nc21	.	.	.	108	.	.	.	.
COc1ccc2c(c1)[nH]c1c(=O)n(CC3CCCO3)cnc12 (stereo unspecified)	-13	0	-2	103	0	-2	.	.
NC(=O)c1sc2nc3c(cc2c1N)CCCCCC3	39	75*	.	104	-6	-6	9	96
COc1ccc(-c2sc3cc(OC)c(OC)cc3c2C#CC2(O)CCCCC2)cc1	20	83*	.	.	-5	3	-3	96
COc1ccc(S(=O)(=O)CCC(=O)Nc2ccc(OC)cc2OC)cc1	-3	4	15	102	12	0	.	.	GRK2 CP2=-7;FAM quench SP=102
Cc1cc(C)cc(NC(=O)CSc2nc3nc(C)cc(C)n3n2)c1	7	41*	.	101	11	-1	-2	106
COc1ccc(/C=N/NC(=O)c2cccc([N+](=O)[O-])c2)c2ccccc12	6	0	.	96	9	1	.	.
CCOC(=O)C1CCCN(C(=O)C2COc3ccccc3O2)C1 (stereo unspecified)	.	.	.	102	.	.	.	.
CC[C@@H](C)[C@@H]1CN([C@@H](C)CN2CCC[C@H]2CN2C(N)=NC[C@H]2CC(C)C)C(=N)N1CCc1ccc(Cl)c(Cl)c1	15	84*	.	112	2	1	.	.	GRK2 CP2=-81;FAM quench SP=99
O=C(Cc1ccc(-n2cccc2)cc1)NC1CCCCC1	11	45*	4	?	2	-6	-2	95
CC(=O)c1c(C(C)=O)c(C)n(-c2ccc(C(=O)O)cc2)c1C	2	0	-3	106	-5	-1	.	.
SMILES	VLA-4 inh	GRK2 inh	PKD1 inh	Pemphigus Ab inh	HDAC3 inh	LANA-H2A inh	GRK2 CP1	Aptamer quench SP	others
Cc1ccccc1-c1nc(CS(=O)(=O)CC(=O)NCc2ccc3c(c2)OCO3)c(C)o1	7	83*	2	100	-6	-2	0	89	GRK2 CP2=11;FAM quench SP=97
COC(=O)C=CSC(=S)C1CCCC1=N (stereo unspecified)	.	.	.	98	.	.	.	.
O=C(CNc1cccc(F)c1)N1CCc2ccccc2C1	-3	51*	.	91	3	5	.	.	GRK2 CP2=25;FAM quench SP=102
N[C@@H](Cc1cnc[nH]1)C(=O)Nc1ccc2ccccc2c1	.	.	.	101	.	.	.	.
Cc1oc(-c2ccc(Cl)cc2)nc1CN1CCCC(C(=O)NCc2ccccn2)C1 (stereo unspecified)	22	0	-3	100	-5	-7	1	93
CCn1c(=O)c(C(=O)NNC(=O)c2cccc(Cl)c2)c(O)c2ccccc21	-1	54*	.	94	2	-2	-9	105
O=C1N[C@@H](Cc2ccccc2)COC(=O)[C@@H](Cc2ccc(F)cc2)CC/C=C/C[C@@H]1CC(=O)N(CCO)Cc1ccccc1	-3	3	.	102	9	-9	.	.
O=C(CCc1ccccc1)Nc1nc2n(n1)C(c1ccccc1)CC(=O)N2 (stereo unspecified)	13	2	9	101	0	5	.	.
C=C(Cl)COc1ccc2c(C)cc(=O)oc2c1	3	0	7	103	-3	-1	.	.
COc1ccc2[nH]c3c(=O)n(/N=C/c4ccc(OC)c(CN5CCCC5)c4)c(C)nc3c2c1	-2	59*	.	101	.	2	-43	101
Cc1noc(NS(=O)(=O)c2ccc(NC(=O)c3ccccc3NS(=O)(=O)c3ccc(F)c(F)c3)cc2)c1C	.	.	.	111	.	.	.	.
Cc1nc2nc[nH]n2c(=O)c1CCOC(=O)c1c(F)cccc1F	1	0	-2	98	1	-1	.	.
CC1CCCN(c2nc3c(c(=O)[nH]c(=O)n3C)n2CCSc2ncccn2)C1 (stereo unspecified)	.	.	-8	.	.	.	.	.
Cc1ccc(NC(=O)CSc2nnnn2C2CC2)cc1S(=O)(=O)N1CCOCC1	.	.	.	103	.	.	.	.
Cc1cc(Cl)ccc1Oc1ccc(C(N)=O)cc1[N+](=O)[O-]	7	0	-9	105	-2	-3	.	.
COc1ccccc1CN1CC(C(=O)NCc2c(F)ccc(C)c2F)CCC1=O (stereo unspecified)	-117	5	.	103	0	4	.	.
